GLP-1R agonist – qHTS of GLP-1 Receptor Agonists | Glucagon-like peptide 1 receptor (Homo sapiens), P43220 | HEK293 GLP-1R CRE-luciferase, luminescence, 4-6 h; cells express a hypersensitive GLP-1R form | Potency, µM (series often up to 45.6 µM), without a hit: at the top dose activation, hits mostly activators | hit rate 0.007% among 380,000 | AID 624172, 2012; also: % of control where 0% means no effect
Target sequence (P43220 whole entry, looked up): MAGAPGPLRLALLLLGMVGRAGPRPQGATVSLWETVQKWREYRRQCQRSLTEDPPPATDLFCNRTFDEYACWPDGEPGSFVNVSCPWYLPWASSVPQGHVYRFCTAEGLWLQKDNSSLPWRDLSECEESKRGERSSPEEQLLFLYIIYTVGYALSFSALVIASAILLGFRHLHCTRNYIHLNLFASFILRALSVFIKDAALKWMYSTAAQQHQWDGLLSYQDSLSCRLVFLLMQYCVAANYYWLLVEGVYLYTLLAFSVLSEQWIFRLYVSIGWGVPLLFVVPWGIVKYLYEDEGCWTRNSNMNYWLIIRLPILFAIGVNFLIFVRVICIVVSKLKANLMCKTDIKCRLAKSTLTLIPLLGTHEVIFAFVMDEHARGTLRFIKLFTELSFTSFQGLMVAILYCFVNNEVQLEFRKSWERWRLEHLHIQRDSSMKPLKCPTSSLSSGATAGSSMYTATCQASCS
GLP1R inv ag – qHTS of GLP-1 Receptor Inverse Agonists (Inhibition Mode). HEK293 GLP-1R CRE-luciferase, luminescence, 24 h; GLP-1R form is constitutively active. Potency, µM (top dose mostly 38.3 µM), for inactives: at the top dose activity change, negative = inhibition, hits mostly inhibitors. AID 624417, 2012. hit rate 1.6% among 410,000. Glucagon-like peptide 1 receptor (Homo sapiens), P43220; also: % is scaled to controls: 0 for no effect and ±100 for the full control effect; nearly all actives have a fitted effect of over 55% in size
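Stable HEK293 clone (constitutively active GLP-1R + cAMP-response luciferase); 200 cells/uL plated, 12 h pre-culture, compound 24 hr, 37 deg C/5% CO2; detection reagent 12 min RT; luminescence.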
ATXN2 expr inh – Primary qHTS for Inhibitors of ATXN expression. AID 1745845, 2022. Potency, µM (titrated, usually from 57 µM), for inactives: at the highest dose activity change, negative = inhibition, usual class: inhibitors. hit rate 0.72% among 360,000. HEK-293 ATXN2-luciferase reporter, luminescence, 24 h; also: % is scaled to controls: 0 for no effect and ±100 for the full control effect; nearly all actives have a fitted effect of over 55% in size
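ATXN2-luciferase reporter cells (luciferase flanked by upstream and downstream ATXN2 gene portions) were treated 24 h at 37 °C with compounds at up to 57 uM. SteadyGlo luminescence gave expression; GF-AFC fluorescence gave viability.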
TGFb SMAD3 inh – qHTS for Inhibitors of TGF-b; AID 588855, 2011; HepG2 CAGA-GFP TGF-b/SMAD3 reporter, GFP fluorescence, 18 h; TGF-beta stimulated, 500 pg/mL final; Potency, µM (doses to about 46.1 µM), inactives show at the highest dose activity, negative = inhibition, usual class: inhibitors; hit rate 1.2% among 410,000; also: % is scaled to controls: 0 for no effect and ±100 for the full control effect; nearly all actives have a fitted effect of over 65% in size
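GFP signal (ex488/em500-530) from TGF-beta-stimulated HEPG2 CAGA-GFP cells, 500 pg/mL final, 18 h at 37 degrees C in DMEM plus 1% FBS, normalized to unstimulated and DMSO-stimulated controls.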
HepG2 viability – qHTS for Inhibitors of TGF-b: Cytotox Counterscreen; HepG2 CAGA-GFP viability, ATP luminescence, 18 h; Potency, µM (highest dose often 46.1 µM), without a hit: at the highest dose activity change, negative = cytotoxicity, hits mostly cytotoxic; hit rate 0.76% among 410,000
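CellTiter-Glo luminescence gave cytotoxicity after 18 hours at 37 degrees C. The cells were HepG2 CAGA-GFP in 1% FBS DMEM, stimulated with 500 pg/mL TGF-beta after compound addition. %Activity was normalised to no-cell wells (complete cell-killing) and DMSO (no toxicity), and curves were fitted and classified.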
S2 tox – Viability Counterscreen for Primary qHTS for Inhibitors of ATXN expression; S2 cells (HEK-293 line with an ATXN2-luciferase reporter) viability, CellTiter-Fluor protease fluorescence, 24 h; Potency, µM (series often up to 56.7 µM), usual class: cytotoxic; hit rate 0.49% among 400,000; AID 651635, 2014; also: nearly all actives have a fitted effect of over 40% in size
Starred values were filed as active, the others as inactive; i = inactive; u = inconclusive; x = no result given; ! = a repeat was not active. In the library only some 3.7% were active in any assay of this set; here they are far more common. Calls follow the shape of the dose curve; as a rule, active = well fitted curve in the direction sought with a large enough effect; inconclusive = small, poorly fitted or top-dose-only effect, or another doubt; inactive = no such curve, though single readings can be large; an effect the other way counts as inactive or inconclusive. Potency is read from the fitted curve at half-maximal effect.

SMILES	GLP-1R agonist	GLP1R inv ag	ATXN2 expr inh	TGFb SMAD3 inh	HepG2 viability	S2 tox
COc1ccc(S(=O)(=O)Nc2ccc3c(c2)C(=O)N([C@H](C)CO)C[C@H](C)[C@H](CN(C)Cc2ccc(C(=O)O)cc2)O3)cc1	-1%	8%	-1%	1%	0%	i
Cn1c(=O)oc2cc(S(=O)(=O)Nc3ccc(F)cc3)ccc21	6%	7%	-4%	8%	4µM*	i
CCn1cc(C(=O)N2CCCC2)c(=O)c2cc(S(=O)(=O)N3CCC(C)CC3)ccc21	0%	1%	7%	5%	14%	i
COc1ccc(N(CC(=O)Nc2cc(Cl)ccc2C)S(=O)(=O)c2c(C)n[nH]c2C)cc1	-4%	4.5µM*	x	-20%	-1%	i
O=C1C=CC2(O[C@H](c3ccccc3)[C@@H](c3ccccc3)O2)[C@H](Sc2ccccc2O)C1	-5%	u	4µM*	2.8µM*	-103%	x
Cc1cc(C(=O)OCC(=O)NC(=O)C2CCCCC2)ccc1[N+](=O)[O-]	x	x	x	-2%	4%	x
O=C(Nc1nc(-c2cccs2)cs1)c1ccc([N+](=O)[O-])o1	-1%	55%	-24%	u	11µM*	u
COc1cc(C2CC(=O)c3c([nH]c(C(=O)OC4CCCC4)c3C)C2)cc(OC)c1OC (stereo not drawn)	x	u	-21%	u	-20%	32µM*
CCC1CN(CCNC(=O)c2ccccc2-n2cccn2)Cc2cc(OC)ccc2O1 (stereo not drawn)	x	x	x	x	x	i
O=C1N[C@@H](Cc2c[nH]c3ccccc23)COC(=O)[C@H](Cc2ccc(F)cc2)C/C=C\C[C@H]1CC(=O)N(CCO)Cc1ccccc1	-3%	u	u	u	-8%	u
C=C1C(=O)c2sccc2C(c2ccc(OC)c(OC)c2)C1COC(C)=O (stereo not drawn)	-16%	u	u	0.71µM*	4.5µM*	x
CC(C)CNC(=O)CCSc1nc(-c2ccc3c(c2)OCO3)cc(C(F)(F)F)n1	23%	19%	6%	6%	3%	i
CC(Nc1nc(N2CCCCC2)nc2ccccc12)c1ccccc1 (stereo not drawn)	-6%	u	x	u	13µM*	x
O=Cc1ccc(I)cc1	x	x	x	2%	11%	x
CC(C)(C)NC(=O)C(c1ccc(O)cc1)N(C(=O)Cn1nnc(-c2ccc(F)cc2)n1)c1ccccc1F (stereo not drawn)	-5%	8.9µM*	-23%	-21%	-32%	u
CCC1CCc2sc(C(=O)NCC(c3ccccc3OC)N3CCCC3)cc2C1 (stereo not drawn)	19%	5µM*	-39%	u	-44%	u
COc1cc(OC)cc(-n2c(=O)c3ccccc3n(CC(=O)NCCc3ccc(OC)c(OC)c3)c2=O)c1	x	-3%	-2%	2%	7%	u
CCOC(=O)N1CCN(C(=O)c2ccc3c(=O)n(Cc4ccc(Cl)cc4)c(=S)[nH]c3c2)CC1	1%	2µM*	-16%	u	-31%	i
COc1ccc(Cc2c(-c3ccco3)nc3ccc(Br)cn23)c(C)c1	-2%	u	u	16µM*	16µM*	x
COc1ccc[n+](CC(=O)c2ccc(F)cc2)c1	x	x	x	-1%	0%	x
CC(=O)C1=C(c2ccc(C)cc2)N(C(C)=O)n2c(nnc2-c2ccccc2)S1	x	12%	x	-9%	-2%	x
CNc1ccc(/C=C2\C=Cc3ccccc32)cc1I	x	x	x	0%	-23%	x
CC1(C)OC2=C(C(=O)c3ccccc3C2=O)[C@H](NCc2ccccc2)[C@H]1O	x	x	3.4µM*	x	x	x
O=C1N/C(=N\N=C\c2ccco2)SC1Cc1ccccc1[N+](=O)[O-] (stereo not drawn)	-6%	7.1µM*	x	-29%	-15%	11µM*
Cc1ccc(CNC(=O)c2c(Nc3ccccc3C)sc(C(=O)c3ccc(F)cc3)c2N)cc1	x	u	u	18µM*	16µM*	u
SMILES	GLP-1R agonist	GLP1R inv ag	ATXN2 expr inh	TGFb SMAD3 inh	HepG2 viability	S2 tox
COC(=O)[C@@]1(Cc2ccc(OC)cc2)[C@H]2c3cc(C(=O)N(C)C)n(Cc4c(CO)[nH]cc(C)c4=O)c3C[C@H]2CN1C(=O)c1ccccc1	-1%	16%	1%	3%	-1%	i
Cc1ccc(C)c(/C=C/C(=O)c2ccccc(=O)c2O)c1	6%	u	18µM*	u	-70%	u
CCOC(=O)N1CCC(N(CCN(C)C)C(=S)Nc2cccc(Cl)c2)CC1	-1%	11µM*	-29%	-8%	7%	i
CC(C)c1c(C(=O)NCCN2CCOCC2)cnn1-c1nccc(-c2cccs2)n1	x	x	x	x	x	i
COc1ccc(NC(=O)NCCCN2CCN(c3cc(C)ccc3C)CC2)cc1	-3%	u	u	u	13µM*	u
Cc1cc(C)c2nccc(/C=C/c3ccc(N(C)C)cc3)c2c1	x	x	x	-15%	-20%	x
Cc1c(C(=O)NCCSCc2c(F)cccc2Cl)cnn1-c1ccc(Cl)cc1	17%	10µM*	-2%	u	-1%	i
CC(=O)Nc1ccc(NC(=O)Cn2cnc3c(cnn3C(C)(C)C)c2=O)cc1	28%	16%	1%	0%	3%	i
Cc1ccc(CCNC(=O)c2cc3ccccn3n2)cc1	x	6%	1%	-4%	-14%	i
O=C(CNC(=O)c1ccccc1)N/N=C/c1cc(Br)ccc1O	-2%	u	28µM*	-3%	-42%	i
O=C(c1ccccc1)N1CCSC1=S	-9%	-13%	-1%	-2%	-5%	i
CCOC(=O)c1cc(-c2ccc(F)cc2)n(CCC(=O)NC2CCN(Cc3ccccc3)CC2)c1C	14%	7.9µM*	u	u	13µM*	u
CC1=CC(=O)c2ccccc2C1=O	6%	17%	24µM*!	u	16µM*!	i

Screening data from PubChem BioAssay.
